Experimental data taken from the supplement of paper PMC3334620.
Whole data set: some 33,000 sequences, median “E-score (-0.5 to 0.5)” near -0.0034, cut for the highest 2% near 0.25. This excerpt belongs to a sample that is enriched for the highest values.

molecular target: T1, Yap3 (UniProt P38749); experiment: PBM E-score (8-mer binding enrichment) (E-score (-0.5 to 0.5)); higher = stronger / more preferred TF binding; details: protein concentration: 100 nM; construct: GST-full length
T1 sequence: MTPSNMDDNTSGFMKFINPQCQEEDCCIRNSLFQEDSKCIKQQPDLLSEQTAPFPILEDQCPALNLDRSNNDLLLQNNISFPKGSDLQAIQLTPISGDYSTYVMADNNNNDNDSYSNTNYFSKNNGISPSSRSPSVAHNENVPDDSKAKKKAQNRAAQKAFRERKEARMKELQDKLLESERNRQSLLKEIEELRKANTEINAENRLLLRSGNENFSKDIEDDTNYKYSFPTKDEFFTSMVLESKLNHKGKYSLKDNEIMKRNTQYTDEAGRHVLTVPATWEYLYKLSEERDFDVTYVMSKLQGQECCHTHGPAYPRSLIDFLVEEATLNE
In short: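 Yeast transcription factors carrying a GST tag, as full-length proteins or DNA-binding domains, were produced by PURExpress in vitro transcription/translation. About 100-200 nM protein was applied to universal all-10-mer Agilent arrays, double-stranded by primer extension on fresh or once-stripped slides. Bound protein was detected with fluorescent anti-GST, and scans were normalised with masliner. The Universal PBM Analysis Suite gave each ungapped eight-base word, pooled with its reverse complement, an E-score, a modified Wilcoxon-Mann-Whitney statistic.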

Sequence	PBM E-score
ACATTGCC	-0.0211
CGCTACAC	-0.0665
GTACAAAA	0.233
GTTTAAGA	-0.0881
ACATATTG	0.11
AAAATCTA	0.0549
ACGTAAAG	0.184
CGACGTAA	0.19
CTTATATC	0.218
ATTTTTAC	0.0674
ACCATAAA	0.141
CTCCTTCC	-0.171
CGTAATAC	0.318
CACGAACA	0.192
GAAAAACA	0.094
AATATAAC	0.247
AGTAAATA	0.26
GATACTAC	0.0824
CCGCATCA	-0.0944
AATACACG	0.0582
CTCTTTGC	0.00066
GGATTGCC	-0.116

Sequence	PBM E-score
AAATAAAA	0.224
ACGTGAAA	0.211
ACAATTCC	0.0667
CCGTAATA	0.201
GTTATAAC	0.162
CGCACATA	-0.0836
CCGCCAGC	-0.196
CCAAGAAA	-0.00981
CGTTTTAA	0.126
GCTCCTAA	-0.265
TAATTTCA	0.309
TAAGGCAA	0.0224
ATATCAAG	0.26
CATCCTTA	-0.00117
CTAATTTA	0.19
CAAATACC	0.0818
GTATTCAC	0.113
GTTGGCTA	0.12
CATAAAAA	0.186
CTGAGGAA	-0.0654
CGTTAGTA	0.241
AGCCCTAG	-0.106

Sequence	PBM E-score
CATTATAA	0.0345
ATTTTACC	0.297
GTACGTAA	0.312
GACTAACA	0.142
CCTCAGGA	-0.184
CAAGAAAC	0.197
CTGATTTA	0.14
TATAAAAA	0.265
AGAAATTG	0.266
ATCAATTA	0.318
CGCTCGAG	0.0723
AATTGGGG	-0.023
ATATCACG	0.181
ACACTCGT	0.00445
CACGTAAA	-0.0521
AGGATCAG	-0.151
CGACCCAC	-0.219
AACAGGCC	-0.258
TAAAATTA	0.28
AGTAACCC	-0.00628
GCCAATTA	0.193
CGCATATA	0.00761

Sequence	PBM E-score
AGCTTTCC	-0.0722
ACGCGCTA	0.0658
AATCAATG	0.2
ATTATTCG	0.274
TATCAACA	0.123
TCGATTAA	0.308
AAGGACAC	-0.0338
ATAAAATA	0.298
AAAGTACA	0.27
AACGCGAA	0.298
ACGTAATG	0.354
GTTACAAA	0.225
GCTACTAC	0.255
ATGTGCAA	0.059
ACAAGAAT	0.1
GTATCAGA	-0.0367
ATTAGATA	0.178
ACTTTATG	0.124
GCACTTAC	0.0227
AACGGATG	-0.101
